Compounds without any hit were thinned out: in the full panel of roughly 79,000, 15% have a hit. Values without a mark were called inactive. The source made the active and inactive calls. Cut-off read from the data, not from the text of the source: active = growth inhibition above about 70%; inactive = the rest.
Experiments:
[1] = NCI Yeast Anticancer Drug Screen. Data for the rad50 strain (AID 155);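 note: 0% = growth of vehicle-only cultures of the same strain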; details: S. cerevisiae rad50 strain growth inhibition; at 50.0 µM; stronger effect = higher value
How it was run: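 Readout: growth inhibition relative to vehicle-treated cultures. Compound exposure was carried out in a genetically defined yeast strain deficient in DNA damage repair.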

[2] = NCI Yeast Anticancer Drug Screen. Data for the mec2-1 strain (AID 157); details: S. cerevisiae mec2-1 strain, at 50.0 µM, stronger effect = higher value
How it was run: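 Readout is yeast growth inhibition, normalised to vehicle-treated controls, in the mec2-1 strain exposed to compound.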

[3] = NCI Yeast Anticancer Drug Screen. Data for the sgs1 mgt1 strain (AID 161);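 note: 0% = growth of cultures given vehicle only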; details: S. cerevisiae sgs1 mgt1 strain, at 50.0 µM, stronger effect = higher value
How it was run: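 Percent growth inhibition was derived by comparing compound-exposed mutant yeast with vehicle-exposed cultures. The strain carries alterations in DNA damage repair.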

[4] = NCI Yeast Anticancer Drug Screen. Data for the cln2 rad14 strain (AID 165);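 note: 0% = growth equal to vehicle treated cultures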; details: S. cerevisiae cln2 rad14 strain, at 50.0 µM, stronger effect = higher value
How it was run: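 Relative to vehicle controls, growth inhibition of compound-treated cln2 rad14 yeast was recorded.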

[5] = NCI Yeast Anticancer Drug Screen. Data for the bub3 strain (AID 167); details: S. cerevisiae bub3 mutant strain, at 50.0 µM, stronger effect = higher value
How it was run: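 Readout: yeast growth inhibition, expressed relative to vehicle-only wells. The test organism is a mutant strain from a panel with lesions in DNA repair or checkpoint genes.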

[6] = NCI Yeast Anticancer Drug Screen. Data for the mlh1 rad18 strain (AID 175); details: S. cerevisiae mlh1 rad18 strain growth inhibition; at 50.0 µM; stronger effect = higher value
How it was run: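 Test agents were incubated with a yeast strain of defined genotype (DNA damage repair defect). Inhibition of growth was derived by comparison with vehicle-exposed cultures.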

SMILES	growth inhibition [1]	growth inhibition [2]	growth inhibition [3]	growth inhibition [4]	growth inhibition [5]	growth inhibition [6]
NC(=NCC(O)c1ccccc1)Nc1ccccc1 (stereo unspecified)	0.75%	-8.6%	15.1%	6.1%	18.1%	10.6%
O=C(NNC(=O)c1ccc(Cl)cc1Cl)c1ccccc1	-13.8%	0.2%	-4.75%	-9.9%	-9.2%	-7.8%
CCCCCCCCCCCCCCCCn1/c(=N\N=O)sc2ccccc21	-9.65%	-17.9%	-8.4%	11.6%	-0.4%	-0.25%
COc1cccc(NC(=O)c2cccc(C(=O)Nc3cccc(OC)c3)c2)c1	7%	5.55%	4.15%	-32.8%	-2.6%	35%
CN(C(=O)C12C3C4C1C1C2C3C41C#N)C(C)(C)C (stereo unspecified)	20.6%	6.15%	2.5%	11.2%	20.5%	19.6%
O=C1N(CCN2CCC3(CC2)OCCO3)CCN1c1cc(Cl)cc(Cl)c1	56.9%	25.4%	51%	34.3%	24.6%	37.8%
Clc1ccccc1C=NC1CCCCC1	-5.1%	-12.2%	-0.3%	-1.15%	-5.85%	-3.1%
COc1cc(OC)cc(OCc2nc3cc(C(F)(F)F)ccc3nc2-c2ccccc2)c1	-17.8%	-3.5%	5.9%	-6.2%	-0.95%	-53.8%
COc1cccc(-c2cc(=O)c3cc(N4CCCC4)ccc3[nH]2)c1	-26.3%	-15.2%	-19.9%	8.6%	-21.6%	-19.1%
Cc1ccc(S(=O)(=O)ON/N=c2\ccn(C)c3ccccc23)cc1	38.1%	12.6%	19.1%	-4.85%	8.05%	16.6%
[Cu+2].[O-]C1c2c(ccc3ccccc23)-c2ccccc2C1N=Nc1ccccc1.[O-]c1c(N=Nc2ccccc2)c2ccccc2c2ccc3ccccc3c12 (stereo unspecified)	-19.1%	-20.7%	-7.8%	-20.4%	-10.9%	-20.2%
CC(CCC(=O)O)C1CCC2C3CCC4CCCCC4(C)C3CCC12C (stereo unspecified)	8.4%	41.9%	43.3%	17.3%	51.2%	49.5%
CCOC(=O)Nc1cccc(Cl)c1Cl	-31.1%	-39.1%	-22.4%	6.75%	-27.9%	-8%
CCCCCC#CC(=O)OCC	0.6%	-0.9%	-6.25%	10.1%	-11.9%	15.8%
CCO/C=N/n1c(C(=O)NCCCOC)nc2ccccc2c1=O	-6.25%	-20.3%	7.4%	-5.6%	4.9%	1.75%
CC1C2(c3ccccc3)C(C(=O)c3ccccc3)NC(c3ccccc3)C12c1ccccc1 (stereo unspecified)	46%	6.35%	28.2%	18.9%	2.2%	34.6%
FC(F)(F)c1cc(Br)c2ccc3ncccc3c2n1	6.5%	8.3%	-1.05%	-5.2%	6.8%	3.1%
CCOC(=O)C#Cc1ccc(C#CC(=O)OCC)cc1	-0.5%	19.4%	6.45%	-2.95%	1.95%	51%
CCCCCCCCCCCCCCCCCN(C)C(=O)OCC	23.1%	-62.5%	-55.5%	-114%	-7.15%	-30.8%
CC1=C(C#N)C(=N)OC1(C)C1CC(=O)C=CC1=O (stereo unspecified)	-11.5%	27.4%	7.9%	20.5%	4.55%	4.6%
O=[N+]([O-])c1cc(Br)c2ccccc2c1	6.7%	4.9%	6.45%	2%	18.2%	15.1%

SMILES	growth inhibition [1]	growth inhibition [2]	growth inhibition [3]	growth inhibition [4]	growth inhibition [5]	growth inhibition [6]
[Cu+2].[NH-]C(CC(=O)O)C(=O)O.[NH-]C(CC(=O)O)C(=O)O (stereo unspecified)	-35.3%	-11.7%	-13.7%	64.4%	-61.3%	-3.45%
CSc1ccc(OC(=O)Nc2ccc(Cl)c(Cl)c2)cc1C	95.3% (active)	96.5% (active)	96.9% (active)	95% (active)	94.7% (active)	95.1% (active)
COC(=O)N/N=C(/CC1(O)C(=O)Nc2ccc([N+](=O)[O-])cc21)c1ccccc1 (stereo unspecified)	48.3%	34.2%	36.5%	-3.2%	0.35%	40.8%
N=C(N)SCc1cccc2ccc3cccc(CSC(=N)N)c3c12	4.05%	8.5%	17.4%	-3.1%	2.6%	30.9%
NC(=O)CC(N)C(=O)NC(Cc1ccccc1)C(=O)NC(Cc1ccccc1)NC(=O)C(Cc1c[nH]c2ccccc12)C(=O)O (stereo unspecified)	-18.6%	8.05%	-11.1%	-13.2%	1.85%	1.95%
O=[N+]([O-])c1ccc(C2CC(c3ccccc3)=NN2c2ccccc2)cc1 (stereo unspecified)	7.65%	-8.85%	1.3%	-8.9%	17.9%	-9.05%
COc1ccc(C23CCC(=O)N2CCS3)cc1 (stereo unspecified)	-1.25%	-20.3%	-10.7%	8.15%	30%	2.8%
CCOC(=O)C1(C)CCc2sc(N)c(C#N)c21 (stereo unspecified)	-29.2%	-2.4%	3.75%	-10.8%	2.8%	-8.5%
COC(=O)C1(CC(=O)c2ccc(C)cc2)NC(=S)NC(=O)C1C#N (stereo unspecified)	-4.7%	-4.8%	-30.1%	-8.65%	-34.6%	-0.85%
O=C(Nc1ccc([N+](=O)[O-])cc1)Nc1nccnn1	5.15%	-13.1%	10.6%	-39.9%	8.4%	-0.8%
COc1ccc(S(=O)Cc2cc(OC)c(OC)c(OC)c2)cc1 (stereo unspecified)	-7.9%	-19.9%	-61.7%	-19.8%	-14.3%	-23.7%
CC(C)c1cc(CN(C)C)c(O)c(C(C)(C)C)c1	-25.4%	23.2%	-43.5%	-40%	-14.3%	-8.3%
CSc1nccc(=O)n1C	9.6%	-14.8%	-9.8%	-52.6%	-21.6%	-2.15%
NC(=O)N/N=C/C(Cc1ccccc1)=N/OCc1ccccc1	-6.9%	-1.8%	-0.45%	-17.6%	16.4%	-1.75%
c1ccc(Cn2cccc2N=Nc2ccccc2)cc1	26.4%	2.8%	6.55%	6.8%	-4%	14.3%
NC1CCCCC1NCCNC1CCCCC1N (stereo unspecified)	-3.15%	9.35%	16.4%	-12.9%	42.4%	10.8%
CS(=O)(=O)OC1C(OCc2ccccc2)OC(CO)C(O)C1O (stereo unspecified)	-6.1%	2.15%	-10.1%	-55.6%	-1.6%	0.55%
CCCCCCCCCCCCCCC(=O)OCCN(C)C	-3.6%	-18%	1.45%	-18.2%	8.35%	-10.1%
CC1=CC(=O)C(C(C)C)=CC1=Nc1ccc(N(C)C)cc1	-24.9%	-26.3%	-12.4%	-33%	42.4%	-12.3%
CCOC(=O)C1=C(O)c2c(OC)ccc(OC)c2C(=O)C1=O	-23.6%	-43.5%	-22.2%	3.65%	-16%	-30%

From PubChem BioAssay (NCI)
